# Measurements: PubChem BioAssay AID1490 (National Center for Advancing Translational Sciences (NCATS), 2009)
# Several values for one entry are separate records, joined by “and”; a condition that tells them apart may be missing. Equal entries are not always repeated. Among all 310,000 compounds or so, about 11,000 (3.5%) were called active. About 4% were inconclusive and are not listed. The call rests on the fitted dose curve; in most records, active means well fitted inhibition curve with a large enough effect; inconclusive means small, poorly fitted or top-dose-only effect, or another doubt; inactive means no such curve, though single readings can be large or run the other way. Only a selection was taken, and actives are over-represented in it overall.
# Target: 4'-phosphopantetheinyl transferase ffp (Bacillus subtilis) (UniProt Q9F4F7)
# Assay: qHTS Assay for Inhibitors of Bacillus subtilis Sfp phosphopantetheinyl transferase (PPTase);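 further: the enzyme is Sfp with the accession as filed and its product quenches rhodamine fluorescence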;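 on largest response in the series, negative = inhibition: 0% = enzyme reaction without inhibitor and -100% = no enzyme wells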
# Details: Biochemical Sfp PPTase activity
# Outline: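 Fluorescence-quenching assay with 15 nM Sfp, 5 uM rhodamine-CoA and 12.5 uM BHQ-2-labelled ybbR peptide in pH 7.6 Hepes/MgCl2 buffer. Enzyme was pre-incubated with compound for 15 min at room temperature. Rate was taken from the 30-min fluorescence change (525/598 nm).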
# Potency means the concentration at half of the fitted maximal effect.
Compound,"largest response in the series, negative = inhibition",Potency
COC(=O)c1ccc(OCC(=O)NC(C)(C)C)cc1,-10.7% (inactive),
COc1ccc(-c2cc(C(=O)N3CCN(c4ccc(F)cc4)CC3)no2)cc1,8.09% (inactive),
O=C(NCc1ccccn1)[C@]1(C(F)(F)F)C[C@H](CCc2ccccc2)CCCO1,-24.4% (inactive),
CC(C)[C@@H](NC(=O)OC(C)(C)C)C(=O)NCC1CCC(C(=O)N[C@@H](Cc2ccccc2)C(=O)O)CC1 (stereo partly specified),6.54% (inactive),
O=C(Cn1nc([N+](=O)[O-])nc1Br)NC1CCCCC1,16.4% (inactive),
Cc1cnc(NC(=O)c2ccc(Cl)nc2)s1,3.16% (inactive),
C=CCn1c(CNC(=O)c2ccco2)nnc1SCC(=O)c1ccc(OC)cc1,17.3% (inactive),
CC1(C)CCc2nc(SCc3ccccc3)c(C#N)cc2C1,-5.3% (inactive),
Oc1ccccc1CN1CCN(C(c2ccccc2)c2ccccc2)CC1,-13.4% (inactive),
O=[N+]([O-])c1ccccc1NCc1ccc(Cl)cc1,-18.2% (inactive),
COc1ccc(NC(=O)CSc2nc(SC)ns2)c(OC)c1,8.6% (inactive),
CC(=O)Nc1c2c(nn1-c1ccc(C)cc1C)CS(=O)C2 (stereo unspecified),9.45% (inactive),
Cc1cc(C)nc(N/N=C/c2c(C)oc3ccccc23)n1,-2.54% (inactive),
CCOc1ccc(S(=O)(=O)N2CCC(c3ccccc3)CC2)cc1C(=O)O,13.6% (inactive),
COC(=O)C(C)Oc1ccc2c(c1)O/C(=C\c1cccc(Br)c1)C2=O (stereo unspecified),-9.46% (inactive),
CCC(=O)Nc1sc(C(=O)N2CCCCC2)c(C)c1C#N,8.83% (inactive),
CC(Sc1sc(=S)sc1SC(C)C(=O)O)C(=O)O (stereo unspecified),,79.4 µM (active)
CCCn1c(C2CCCN2c2nc(-c3ccc(OC)cc3)cs2)nc2ccccc21 (stereo unspecified),,89.1 µM (active)
CCOc1ccc(C(C(=O)NC2CCCC2)N(C(=O)c2snc(C(N)=O)c2N)C2CCCC2)cc1 (stereo unspecified),16.6% (inactive),
N#Cc1nc(-c2ccc(OCc3ccccc3)cc2)oc1NCCCN1CCOCC1,,44.7 µM (active)
COC(=O)C(C(=O)OC)[C@@H]1CCCC(=O)C1,-0.107% (inactive),
CC(C)CCN(C(=O)c1csnn1)C(C(=O)NC1CCCC1)c1ccccc1 (stereo unspecified),13.6% (inactive),
Cc1csc(NC(=O)NC2(C(F)(F)F)Oc3ccccc3O2)n1,,8.91 µM (active)
Cc1cc(OCc2ccc(C(=O)Nc3ccc(C(=O)O)cc3)o2)ccc1Cl,0.726% (inactive),

Compound,"largest response in the series, negative = inhibition",Potency
CC1(C)OC2CO[C@]3(COS(N)(=O)=O)OC(C)(C)OC3C2O1 (stereo partly specified),20.4% (inactive),
Cc1ccc2cccc(OCCCOc3ccccc3CO)c2n1,13.6% (inactive),
Cn1cc(-c2nc3cnc(N4CCNCC4)nc3n(CCc3ccccc3)c2=O)c2ccccc21,,39.8 µM (active)
Cc1cc(-c2ccc(S(=O)(=O)N3CCc4ccccc4C3)s2)on1,12.5% (inactive),
CCC(C(=O)NCCC(C)C)N(Cc1ccccc1Cl)C(=O)c1snc(C(N)=O)c1N (stereo unspecified),7.3% (inactive),
COc1ccc(NC(=O)Cn2ncn3c(cc4ccccc43)c2=O)c(OC)c1OC,14.8% (inactive),
CNC(=O)[C@]1(C(F)(F)F)C[C@H](CCc2ccccc2)CCCO1,-10.7% (inactive),
O=C(c1ccccc1F)N1CCN(S(=O)(=O)c2ccc(Br)cc2)CC1,9.87% (inactive),
CCOC(=O)C1(Cc2cccc(OC)c2)CCN(C(C)COC)CC1 (stereo unspecified),2.4% (inactive),
COc1cc(NC(=O)NCC2CCN(Cc3ccc(C)cc3)CC2)cc(OC)c1OC,4.55% (inactive),
Clc1ccccc1-c1cc(NCCN2CCOCC2)ncn1,,79.4 µM (active)
CCOc1ccc(S(=O)(=O)NCCSc2ccccc2)cc1,6.97% (inactive),
O=C(c1ccc(S(=O)(=O)c2ccccc2)cc1)N1CCCCCC1,-3.64% (inactive),
CC(C)C[C@@H](COc1ccccc1)N1CCN(CC(C)C)CCC1=O,3.76% (inactive),
COc1cc(Cl)ccc1OCc1cc(C(=O)N(C)CCc2c(C)n[nH]c2C)no1,11.4% (inactive),
Cc1ccccc1CN1C[C@@H]2C[C@@H](c3ccc4nsnc4c3)N3CCC[C@@]23C1=O,7.31% (inactive),
NC(=S)c1ccc(C(N)=S)o1,,56.2 µM (active)
CNC(=S)N/N=C/c1ccc(N2CCOCC2)s1,,8.91 µM (active)
Oc1ccc(Br)cc1/C=N/Nc1ccccn1,5.24% (inactive),
O=C(COC(=O)CCC(=O)c1cccs1)NCc1ccco1,,35.5 µM (active)
CCOc1ccccc1NC(=O)Cn1ncc2ccc([N+](=O)[O-])cc21,-5.95% (inactive),
COc1ccccc1CC(=O)Nc1ccc(S(=O)(=O)N2CCCC2)cc1,4.84% (inactive),
Cc1cc(C)c(S(=O)(=O)N(C)CC(=O)NCC2CCCO2)c(C)c1 (stereo unspecified),16.6% (inactive),
CC(C)n1c(O)c(N=Nc2ccccn2)c2ccccc21,,50.1 µM (active)

Compound,"largest response in the series, negative = inhibition",Potency
COc1ccc(-n2c(=S)[nH]c3sc4c(c3c2=O)CCc2ccccc2-4)cc1,,17.8 µM (active)
COC(=O)c1c(-c2ccc(C)cc2)csc1N,,44.7 µM (active)
COc1ccc(NC(=O)c2cccc(Cl)c2)c[n+]1[O-],-0.333% (inactive),
OCCN1CCN(c2nnc(-c3ccccc3)c3ccccc23)CC1,21.7% (inactive),
Cc1cccn2c(=O)c(C=O)c(Nc3ccc(S(N)(=O)=O)cc3)nc12,12.7% (inactive),
O=C(NC(=S)Nc1ccc(S(=O)(=O)N2CCOCC2)cc1)c1ccccc1[N+](=O)[O-],-9.64% (inactive),
CC(C)[C@H](NC(=O)N1CCn2c1nc1ccccc12)C(=O)NCc1ccc2c(c1)OCO2,20.1% (inactive),
Cc1ccc(NC(=S)Nc2ccc(F)cc2)cc1,5.93% (inactive),
CC(=O)Nc1ccc(S(=O)(=O)N2CCC(C(=O)N[C@@H](Cc3ccccc3)C(=O)O)CC2)cc1,27.7% (inactive),
COc1ccc(CCNCc2c(-c3ccccc3)n(C)c3ccccc23)cc1,,79.4 µM (active)
CCOC(=O)c1sc(NC(=O)c2sc(C)nc2C)nc1C,11.7% (inactive),
O=C(NCCc1ccccc1)c1ccc2c(c1)N(Cc1ccccc1)CCS2,5.03% (inactive),
COc1ccc(NC(=O)N2CCCC2C(=O)NCc2ccccc2Cl)cc1 (stereo unspecified),1.27% (inactive),
O=C(Nc1cccc(F)c1)NC1CCCCCCC1,8.11% (inactive),
COc1ccc(C(=O)NC(C)Cn2nc(C)cc2C)cc1OC1CCN(C(C)=O)CC1 (stereo unspecified),12.4% (inactive),
O=C(Nc1cccc(F)c1)[C@@H]1CCCN1,1.19% (inactive),
CN1CCc2c(sc3c2c(NCc2ccco2)nc2nnnn23)C1,,11.2 µM (active)
COc1ccc(-c2cc(C(=O)N(C)Cc3ccccc3)c3ccccc3n2)cc1,-16.8% (inactive),
O=C(c1ccc(Cn2cc([N+](=O)[O-])cn2)o1)N1CCCC1,5.1% (inactive),
O=C(CSc1ccc2nnc(-c3ccccc3)n2n1)N1CCCc2ccccc21,,8.91 µM (active)
CC(C)c1ccc(NC(=O)Cn2ncc3ccccc32)cc1,13.4% (inactive),
CC1(C)C2CCC1(CS(=O)(=O)NCCc1c[nH]c3ccccc13)C(=O)C2 (stereo unspecified),3.13% (inactive),
COc1ccc(C(=O)NNC(=O)c2cnccn2)cc1[N+](=O)[O-],,44.7 µM (active)
CCOC(=O)c1ccccc1CN1C(=O)c2ccccc2S1(=O)=O,-2.27% (inactive),

Compound,"largest response in the series, negative = inhibition",Potency
FC(F)(F)Oc1ccc(NC(=S)NCc2ccccc2)cc1,7.74% (inactive),
O=Cc1cn(-c2ccccc2)nc1-c1ccccn1,19.4% (inactive),
CC(=O)N1Cc2ccccc2CC1C(=O)O (stereo unspecified),6.16% (inactive),
C=CCNc1nnc(C)c2ccccc12,4.78% (inactive),
COc1ccc(OC)c(NC(=O)c2ccc3c(c2)CCN3S(C)(=O)=O)c1,9.13% (inactive),
Oc1c(C(c2cccs2)N2CCN(c3ccc(F)cc3)CC2)sc2ncnn12 (stereo unspecified),13.9% (inactive),
Cc1ccc(S(=O)(=O)NCC(=O)N2CCOCCOCCOCCOCC2)cc1,7.3% (inactive),
CCCOc1ccc(C2=CSC3=NCCN23)cc1Cl,16% (inactive),
Fc1cc(F)c2nc(Nc3nc4c(F)cccc4s3)sc2c1,-0.873% (inactive),
CC1=C(C(=O)NC2CC(C)(C)Cc3c2cnn3-c2ccc(C)cc2)OCCO1 (stereo unspecified),15.5% (inactive),
CC(C)c1ccc(N2CCN(C(=O)c3ccccc3NC(=O)/C=C(\C(=O)O)c3ccccc3)CC2)cc1,,56.2 µM (active)
COc1ccc(N2C(=O)CC(N3CCC(C(N)=O)CC3)C2=O)cc1 (stereo unspecified),-13.3% (inactive),
O=C(Nc1ccccc1Cl)/C(Cl)=C(\Cl)S(=O)c1ccccc1 (stereo unspecified),,6.31 µM (active)
COc1cc(OC)cc(-c2nc3nc(C)c(CCC(=O)NCc4ccco4)c(C)n3n2)c1,8.97% (inactive),
O=C(CN1C(=O)COc2ccccc21)Nc1ccc(F)cc1,,50.1 µM (active)
O=C(Cn1cnc2ccccc21)N/N=C/c1ccco1,15.1% (inactive),
COc1ccc(NC(=S)Nc2ccc(S(N)(=O)=O)cc2)c(C)c1,,50.1 µM (active)
c1ccc(Nc2n[nH]nc2-c2ccccc2)cc1,1.39% (inactive),
C=CC(=O)c1ccc2ccccc2c1,,3.55 µM (active) and 31.6 µM (active)
Cc1cc(O)c(C2(O)C(=O)Nc3ccccc32)cc1C (stereo unspecified),0.726% (inactive),
CSc1ncccc1C(=O)Nc1ccc(C)cn1,10.7% (inactive),
CCOC(=O)Cc1csc(NC(=O)CSc2nnc(-c3cccnc3)n2Cc2ccco2)n1,-19.3% (inactive),
CCOC(=O)N1CC=C2C(C#N)=C(N)C(C#N)(C#N)[C@H](c3cccs3)[C@H]2C1,-5.72% (inactive),
COc1ccccc1NC(=O)CCC(=O)N1CC(C)Oc2ccc(C)cc21 (stereo unspecified),6.52% (inactive),
